Results from PubChem BioAssay AID624300 (Southern Research Specialized Biocontainment Screening …, 2012).
The campaign covered roughly 2,400 compounds. About 360 (15%) were called active. A selection follows. Results with a measured potency or affinity are listed apart. Unmarked numbers belong to inactive results.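 How the source made its calls: active means viability falls under 70% at one or more tested concentrations, taken as toxicity; inactive means viability stays over 70% at every dose.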

test: viability loss in HeLa cells – cytotoxicity control for MgcRacGAP inhibitor project, dose response (AID 624300); conditions: CellTiter-Glo luminescence, 24 h; series mostly up to 100 µM; viability: at the top concentration;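 further: 100% = median of untreated control wells on the same plate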

Compound	viability [%]
Oc1ccc(-c2cn3c(n2)SCC3)cc1	103
CCN(CC)c1ccc(NC(=O)COc2ccc(-n3cnnn3)cc2)cc1	99.8
COc1cc(/C=C/CN2CCC(CO)(CC3CCCCO3)CC2)ccc1O (centres undefined)	102
CC(NS(=O)(=O)c1ccc(Cl)cc1)C(=O)OCC(=O)Nc1ccc(N(C)C)cc1 (centres undefined)	98.3
CCN(CC)CCCNCC(=O)Nc1ccc2c(c1)CCC2	100
COC(=O)c1c(NC(=O)CCNCc2ccco2)sc2c1CCC2	84.9
O=c1c2ccccc2n2c(=S)[nH]nc2n1-c1ccccc1	92
CN(C)C=NC1=NN(c2cccc(C(F)(F)F)c2)CC1	89.1
Cc1ccc(N2C(N)=C(C#N)C3(C(=O)N(C)c4ccccc43)C3=C2CC(C)(C)CC3=O)cc1Cl (centres undefined)	100
C=C1CC(C(=O)N/N=C/c2ccc(O)cc2)C1	107
CC(=O)Nc1ccc2sn(-c3ccccc3)c(=O)c2c1	97.9
O=c1c2ccc(F)cc2sn1-c1ccccc1	82.4
COc1ccc(N2C(=O)/C(=C/N(C)C)NC2=S)cc1	98
COc1cccc(-c2cc(C(=O)N3CCN(c4ccc(F)cc4)CC3)no2)c1	102
NS(=O)(=O)c1ccc(CCNCC(=O)N2CCC(Cc3ccccc3)CC2)cc1	92.9
CSC1=NN(c2ccccc2)CN(c2ccccc2)N1C	86.8
O=C(CNc1ccc(Oc2ccccc2)cc1)N1CCOCC1	94.5
COCC(C)NCc1ccccc1C (centres undefined)	101
CN(C)c1ccc(C=Cc2cnccn2)cc1	91.6
C[n+]1ccc(/C=C/c2ccccc2O)c2ccccc21	97.5
CCOc1ccccc1N1CCN(C/C=C/c2ccc(N(C)C)cc2)CC1	83.7
CCOCCCn1c(=O)c2ccccc2n2c(=S)[nH]nc12	96.2
COc1cc(/C=C(/NC(=O)c2ccccc2)C(=O)Nc2ccc(O)cc2)c([N+](=O)[O-])cc1OC	110
COc1ccc(CN2CCN(Cc3ccc(C(F)(F)F)cc3)CC2)cc1	90.6
O=C(NCc1ccccc1)/C(=C\c1ccc(O)cc1)NC(=O)c1ccco1	107

Compound	viability [%]
CC(C)C1=Nc2cccc3cccc(c23)N1	88.5
COc1ccc(OC(=O)COc2cccc(C)c2)cc1	101
ON=C1c2ccccc2-c2ccc(O)cc21	97.5
CN(C)c1ccc2cc(S(=O)(=O)O)cc(O)c2c1	95.7
O=C(O)c1ccc2c(c1)C(=O)/C(=C\c1ccco1)C2=O	100
Clc1nc(NCc2cccnc2)nc(N2CCOCC2)n1	101
COc1cc(N)ccc1NC(=O)c1cccs1	104
COc1ccc(NC2CCCN(C(=O)c3ccc(C)nc3)C2)cc1 (centres undefined)	105
COc1cc(/C=C/C(=O)OCC(=O)NCCC2=CCCCC2)ccc1O	95.2
COc1ccc(OC)c(CN2CCSCC2)c1	96.5
CCOc1cc(N2CCOCC2)c(OCC)cc1NC(=O)c1ccc(C)s1	112
CCOC(=O)SC1=N/C(=C\c2ccc(N(C)C)cc2)C(=O)S1	92.7
CN(C)c1cc2c3ccccc3n(C)c2cc1N	101
Cc1ccc(/C=[N+](\[O-])c2ccc(N(C)C)cc2)c2nsnc12	102
COc1ccc(NC2=NCCC2)cc1	101
COc1cc(/C=C/C(=O)OCC(=O)N2CCC(Cc3ccccc3)CC2)ccc1O	86.3
Cc1ccc2oc(=O)c(/C=C(\O)c3ccccc3)nc2c1	92.1
C/C(=N\NC(=O)CSCc1ccccc1Cl)c1cc(O)ccc1O	96.4
COc1ccc(C(=O)Nc2ccc(N3CCCCCC3)cc2)cc1S(=O)(=O)N1CCOCC1	96.8
CCOc1ccc(Nc2n[nH]c(=S)s2)cc1	98.4
COc1cc(/C=N\NC(=O)CNC(=O)C(c2ccccc2)c2ccccc2)ccc1O	101
CSc1ncnc2c1ncn2CCCNc1ccc(C)c(C)c1	93.2
CCOC(=O)c1sc(/N=C/c2c(O)ccc3ccccc23)cc1C	96.4
Nc1ccc(Nc2nc(-c3cc4ccccc4oc3=O)cs2)cc1	109
Nc1ccc2c(c1Br)Cc1ccccc1-2	93.5

Compound	viability [%]
COc1cc(CN2CCN(Cc3ccc(C(F)(F)F)cc3)CC2)cc(OC)c1OC	82
Nc1c(Cl)cc(NC(=O)c2ccccc2C(=O)O)cc1Br	103
COc1ccc2c(c1OC)C(=O)OC2CC(=O)c1ccc(O)c(O)c1 (centres undefined)	102
O=C(/C=C/c1ccc(O)c(O)c1)NC(=O)c1ccccc1O	106
COc1ccc(/C=N/NC(=O)c2ccc(CSc3nc(C)cc(C)n3)cc2)cc1O	82.1
O=C(COc1cccc2cccnc12)N/N=C/c1ccc(O)cc1	88.5
COc1ccc(NC(=O)c2cccc(-c3ccc(O)cc3)c2)cn1	83.5
O=C(Nc1ccccc1)c1cccc(-c2nnc(-c3ccccc3)o2)c1	106
O=C(CN1CCCCCC1)NCC1CCCO1 (centres undefined)	106
C#CCOCCOCCOCCNc1nc(N2CCN(C(=O)C([C@@H](C)O)n3cc([C@@H](N)CCCCN)nn3)CC2)nc(N2CCN(C(=O)[C@H](CO)n3cc([C@@H](N)C(C)C)nn3)CC2)n1 (some centres undefined)	107
OCCN(C=NC1=NN(c2cccc(C(F)(F)F)c2)CC1)CCO	88.6
O=C(N/N=C/c1ccc(O)c(O)c1)c1ccc(-n2cnnn2)cc1	105
Cc1cc(-c2n[nH]c(=S)n2/N=C/c2sccc2C)n[nH]1	97.8
COc1ccc(NCCC#N)cc1	108
COc1ccc(NC2CCCN(C(=O)c3cccc(N(C)C)c3)C2)cc1 (centres undefined)	93.3
CCOc1cc(N2CCOCC2)c(OCC)cc1NCC(=O)N1CCN(Cc2ccccc2)CC1	98.9
Cc1[nH]n(-c2ccccc2)c(=O)c1/C=N/N(C)c1ccccc1	94.8
Nc1ccc(N2CCN(c3cccc(Cl)c3)CC2)cc1	109
Brc1cccc(OCCN2CCOCC2)c1	100
CCS(=O)(=O)NC(C)C(c1cccs1)N1CCN(c2ccc(OC)cc2)CC1 (centres undefined)	97.6
O=C1CCCCCN1Sc1ccccc1	93
C=C1c2cccc(O)c2C(O)=C2C(=O)[C@]3(O)C(O)=C(C(N)=O)C(=O)[C@@H](N(C)C)[C@@H]3[C@@H](O)[C@H]12	92.5
CCOc1cc(-c2cc(-c3ccccc3)nc(N)c2C#N)ccc1O	104
CCOc1cc(-c2cc(-c3ccc(N)cc3)nc(N)c2C#N)ccc1O	80.9
